Experimental data: the supplement of paper PMC6555819

Assays:
Assay in all cases: PBM binding z-score (relative to random genomic background probes); higher = stronger binding; sequences stand for … in GC…GCGATTGACAGCGTAGAATGAAGG
[1] = system: PPARg:RXRa DBDmut IVT, anti-RXR (DBD mutation: RXRa K156A/R161A, NR concentration 270 nM, RXRa partner concentration 90 nM)
Outline: (§1)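 Binding z-scores take random background probes as their reference. They come from custom Agilent 4×180K protein-binding microarrays incubated 1 h with ligand-free nuclear receptor dimers, with antibodies against each partner (one per run) detecting binding. Scanned fluorescence was regression-normalized.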

[2] = system: PPARg:RXRa IVT, anti-PPARg (NR concentration 270 nM, RXRa partner concentration 90 nM)
Outline: as §1

[3] = system: PPARg DBDmut:RXRa IVT, anti-PPARg (DBD mutation: PPARg1 K132A/R137A, NR concentration 270 nM, RXRa partner concentration 90 nM)
Outline: as §1

[4] = system: PPARg DBDmut IVT, anti-PPARg (DBD mutation: PPARg1 K132A/R137A, NR concentration 270 nM)
Outline: as §1

[5] = system: PPARg homodimer (NR concentration 180 nM)
Outline: as §1

[6] = system: PXR:RXRa (NR concentration 270 nM, RXRa partner concentration 90 nM)
Outline: as §1

[7] = system: PXR homodimer (NR concentration 270 nM)
Outline: as §1

[8] = system: RARa:RXR (NR concentration 270 nM, RXRa partner concentration 90 nM)
Outline: as §1

[9] = system: RARa homodimer (NR concentration 270 nM)
Outline: as §1

[10] = system: RARb:RXRa (NR concentration 270 nM, RXRa partner concentration 90 nM)
Outline: as §1

[11] = system: RARb homodimer (NR concentration 270 nM)
Outline: as §1

[12] = system: RARg:RXRa (NR concentration 270 nM, RXRa partner concentration 90 nM)
Outline: as §1

[13] = system: RARg homodimer (NR concentration 270 nM)
Outline: as §1

[14] = system: RXRa DBDmut IVT, anti-RXR (DBD mutation: RXRa K156A/R161A, NR concentration 90 nM)
Outline: as §1

[15] = system: RXRa homodimer (NR concentration 180 nM)
Outline: as §1

[16] = system: THRa:RXRa (NR concentration 90 nM, RXRa partner concentration 90 nM)
Outline: as §1

[17] = system: THRa homodimer (NR concentration 90 nM)
Outline: as §1

[18] = system: VDR homodimer (NR concentration 270 nM)
Outline: as §1

Sequence	PBM binding z-score [1]	PBM binding z-score [2]	PBM binding z-score [3]	PBM binding z-score [4]	PBM binding z-score [5]	PBM binding z-score [6]	PBM binding z-score [7]	PBM binding z-score [8]	PBM binding z-score [9]	PBM binding z-score [10]	PBM binding z-score [11]	PBM binding z-score [12]	PBM binding z-score [13]	PBM binding z-score [14]	PBM binding z-score [15]	PBM binding z-score [16]	PBM binding z-score [17]	PBM binding z-score [18]
CCTACTGGGCCAAAAAGGTCATCGATGCCGATAA	3.54	4.4	-0.683	0.00778	3.39	4.69	1.58	5.26	2.06	4.53	4.84	5.18	4.77	0.518	5.25	3.28	0.651	1.99
ATACCAAGGTGATCGTGAGGTCGTTGCTACTAAC	0.566	1.52	0.602	0.38	0.741	3.18	1.05	1.91	0.0838	1.5	1.88	2.03	0.891	0.967	1.56	3.25	2.43	3.33
CTCGAAAGGACGTGCTCAGGTGAGTATACCAAAC	-0.218	-0.388	-0.653	-0.179	-0.0329	-0.345	-0.1	0.0274	-0.22	0.749	0.589	0.291	0.547	0.19	-0.118	1.17	0.542	-0.391
CGTAGTTGGTCAGGAGGTCACACACCGGATATGA	1.51	3.49	0.964	0.266	4.08	4.4	1.55	4.87	1.81	3.54	4.25	5.01	4.39	0.895	4.57	3.46	2.18	3.08
CGTGCTAGGTCATGGTCAGCTAATCTACAGTATG	4.45	4.25	0.168	-0.51	1.36	1.5	-0.399	2.51	-0.32	3.94	3.2	3.97	4.74	1.87	2.75	3.12	1.2	0.319
CCTGCTAGGTTATGGTCAGCTAATCTACAGTATG	1.28	0.468	-0.113	0.438	-0.1	-0.197	-0.354	-0.233	0.0671	1	0.748	0.34	0.636	0.299	0.0468	0.383	-0.417	-0.337
CCCAGTTGGTCAGGAGGTCACACACCGGATATGA	0.556	3.46	-0.0435	-0.356	2.74	3.97	1.3	4.22	1.81	3.79	4.41	4.87	4.25	-0.0617	4.6	3.52	2.63	2.66
CCGACTGGGGCAGAAGGGTTACCATACCATCCGG	1.09	1.56	-0.531	-1.22	0.108	-0.0806	-0.804	0.392	-0.582	0.984	1.08	0.666	0.787	-1.36	0.641	0.0428	-0.605	-0.332
CCGACTGGGGCAAAAGTTACCATACTCAGTACGA	4.08	3.59	-0.127	-0.288	0.506	-0.414	-0.137	-0.0334	-0.135	0.202	0.168	0.333	0.253	0.584	0.278	-0.144	-0.251	-0.248
GGAACTAGGGCATTCGAGTTGATAGCATGGCGAT	7.47	7.05	0.246	1.27	0.796	1.44	-0.109	0.587	-0.515	0.965	0.555	0.292	0.971	0.774	0.131	2.13	-0.433	0.769
TCTTGTAGATCAGGCAGGTTAAGAAAGCCTGAGT	1.29	-0.151	0.127	-0.335	-0.356	0.175	-0.218	0.0754	0.0377	0.0689	-0.0605	-0.161	-0.489	0.355	0.102	0.149	-0.429	0.00584
CCAGACAGGTGAGAAGTTAACTCAGCCTCGATTA	0.968	0.347	-0.638	-0.46	0.326	-0.109	0.36	0.0412	0.721	0.4	0.312	0.26	0.42	0.268	0.0935	0.0119	-0.003	-0.158
TGTATGAGGTTATAAGATCAGGGAACGTTGCAAA	0.0132	0.98	0.426	0.745	0.994	1.1	-0.0169	1.62	0.679	1.47	0.472	1.82	1.46	1.02	1.85	2.08	0.546	0.837
GGAACGAGCGCAAGTTGATAGCAGAGTTTGATGG	-0.621	-0.838	-2.04	-1.98	-1.77	-0.63	-0.349	-1.15	-1.13	-0.612	-0.846	-0.499	-0.47	0.0943	-0.499	-1.01	-0.971	-0.311
ATATGTAGGTTGAGGGTCATTCAGGTTGGTTCGC	4	4.86	1.94	0.913	3.16	4.49	2.53	3.89	1.57	2.57	3.23	2.89	2.15	1.95	3.62	2.92	1.68	3.74
